According to PubChem BioAssay:
Potency and affinity values are given separately. Inconclusive results are not listed. Activity calls are given as the source filed them. How the calls were made is not given here.

Test: general cell-killing toxicity readout – plate reader, dry powder samples, cytotoxicity control for PAX8 inhibitor project, dose response (AID 743021)
Conditions: cell line, non-specific cytotoxicity counter-screen; series mostly up to 35 µM; activity change, negative = cytotoxicity: at the top concentration

Compound	activity change, negative = cytotoxicity
C[C@@H]1CN([C@H](C)CO)C(=O)c2cc(NC(=O)Nc3ccc(F)cc3)ccc2O[C@@H](C)CCCCO[C@H]1CN(C)Cc1ccc(C(F)(F)F)cc1	3.16% (inactive)
O=C(CN1C(=O)c2ccccc2S1(=O)=O)c1ccc2c(c1)OCCO2	1.46% (inactive)
COc1cc(-c2cnc3c(NC=O)cc(-c4cccc(NC(C)=O)c4)cn23)cc(OC)c1OC	33.2% (inactive)
COc1ccc(CN(C)C[C@H]2OCCCC[C@H](C)Oc3ccc(NC(=O)Nc4ccc(C(F)(F)F)cc4)cc3C(=O)N([C@H](C)CO)C[C@H]2C)cc1	-16.1% (inactive)
CN1c2ccc(-c3cccc(C#N)c3)cc2[C@H]2[C@H](CCN2S(=O)(=O)c2ccccc2F)[C@H]1CO	31% (inactive)
C[C@@H]1CCCCO[C@H](CN(C)Cc2ccc(C(F)(F)F)cc2)[C@@H](C)CN([C@@H](C)CO)C(=O)c2cc(NC(=O)Cc3ccccc3)ccc2O1	-11.3% (inactive)
C[C@@H]1CN([C@H](C)CO)C(=O)c2cc(NC(=O)Nc3ccc(F)cc3)ccc2O[C@@H](C)CCCCO[C@@H]1CN(C)Cc1ccc(C(F)(F)F)cc1	13.1% (inactive)
C[C@@H]1CN([C@H](C)CO)C(=O)c2cc(NC(=O)Nc3ccccc3)ccc2O[C@@H](C)CCCCO[C@H]1CN(C)Cc1ccc(C(F)(F)F)cc1	-16.1% (inactive)
O=C(Nc1ccc(F)cc1)N1CC(=O)N2[C@@H](CO)[C@H](c3ccc(-c4ccc(F)cc4)cc3)[C@@H]2C1	-3.67% (inactive)
COc1ccc(S(=O)(=O)N(C)C[C@@H]2OCCCC[C@H](C)Oc3ccc(NS(=O)(=O)c4ccccc4)cc3C(=O)N([C@H](C)CO)C[C@H]2C)cc1	16.9% (inactive)
